HT1080 IDH1KD tx = qHTS for induction of synthetic lethality in tumor cells producing 2HG: qHTS for the HT-1080-IDH1KD cell line | 360,000 compounds, 2% hits | HT-1080 IDH1 knockdown viability, ATP luminescence, 48 h | Potency, µM (series often up to 46.1 µM), for inactives: top-dose activity, negative = toxicity, most hits filed as cytotoxic;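 further: 0% = DMSO wells and -100% = cell-free medium wells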
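Using the IDH1-knockdown HT-1080 line run in the same batch and compound series as the NT line, viability after 48 h at 37 °C was determined by CellTiter-Glo luminescence and expressed as % activity.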
ATXN viability = Viability Counterscreen for Primary qHTS for Inhibitors of ATXN expression. S2 cells (HEK-293 line with an ATXN2-luciferase reporter) viability, CellTiter-Fluor protease fluorescence, 24 h. Potency, µM (top dose mostly 56.7 µM), usual class: cytotoxic. 400,000 compounds, 0.49% hits. AID 651635, 2014; further: nearly all actives have a fitted effect of over 40% in size
TGFb inhibitor = qHTS for Inhibitors of TGF-b; HepG2 CAGA-GFP TGF-b/SMAD3 reporter, GFP fluorescence, 18 h; TGF-beta stimulated, 500 pg/mL final; Potency, µM (top dose mostly 46.1 µM), inactives show top-dose activity, negative = inhibition, hits mostly inhibitors; 410,000 compounds, 1.2% hits; AID 588855, 2011; further: on the % scale 0 is the no-effect control and ±100 the full control effect; nearly all actives have a fitted effect of over 65% in size
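Smad-responsive CAGA-GFP expression was quantified in HEPG2 cells exposed to compounds and 500 pg/mL final TGF-beta for 18 h at 37 degrees C; unstimulated wells defined full inhibition.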
ATXN2 expr inh = Primary qHTS for Inhibitors of ATXN expression | HEK-293 ATXN2-luciferase reporter, luminescence, 24 h | Potency, µM (highest dose often 57 µM), for the others: at the highest dose activity change, negative = inhibition, actives largely listed as inhibitors | 360,000 compounds, 0.72% hits; further: on the % scale 0 is the no-effect control and ±100 the full control effect; nearly all actives have a fitted effect of over 55% in size
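qHTS (up to 57 uM final) was run with 24 h compound exposure of reporter cells at 37 °C. Each well was multiplexed: SteadyGlo luminescence measured ATXN2-luciferase expression after a fluorogenic Gly-Phe-AFC viability readout (25 uM final).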
HepG2 viability = qHTS for Inhibitors of TGF-b: Cytotox Counterscreen; 410,000 compounds, 0.76% hits; HepG2 CAGA-GFP viability, ATP luminescence, 18 h; Potency, µM (highest dose often 46.1 µM), inactives show top-dose activity change, negative = cytotoxicity, most hits filed as cytotoxic
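HepG2 CAGA-GFP cells (1000/well, DMEM with 1% FBS) received compound, then TGF-beta at 500 pg/mL final, and were incubated 18 hours at 37 degrees C. Viability was read by CellTiter-Glo luminescence. Media-only wells were set as complete cell-killing and DMSO as no toxicity.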
HT1080NT lethal = qHTS for induction of synthetic lethality in tumor cells producing 2HG: qHTS for the HT-1080-NT fibrosarcoma cell line. HT-1080-NT fibrosarcoma viability, CellTiter-Glo ATP luminescence, 48 h. Potency, µM (doses to about 46.1 µM), for inactives: at the highest dose activity, negative = less viability, hits mostly cytotoxic. 360,000 compounds, 1.6% hits. AID 686970, 2013;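 further: NT is the 2HG producing partner of a matched IDH1 knockdown line; 0% = DMSO-treated cells and -100% = media-only wells without cells; nearly all actives have a fitted effect of over 55% in size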
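Viability of the 2HG-overproducing fibrosarcoma line after 48 hours of compound exposure at 37 degrees C was determined by luminescence with CellTiter-Glo, and concentration-effect curves were then fitted and categorized.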
Numbers without * were called inactive; i = inactive; ? = inconclusive; . = no result given; ! = not active in a repeat; [ ] = another dose, or the depositor's remark. Most compounds without a hit are left out; they make up all but 3.8% or so of the library. The call rests on the fitted dose curve; in most records, active means well fitted curve in the direction sought with a large enough effect; inconclusive means small, poorly fitted or top-dose-only effect, or another doubt; inactive means no such curve, though single readings can be large; an effect the other way counts as inactive or inconclusive. Potency means the concentration at half of the fitted maximal effect.

SMILES | HT1080 IDH1KD tx | ATXN viability | TGFb inhibitor | ATXN2 expr inh | HepG2 viability | HT1080NT lethal
CCN1/C(=C/C=C/C=C/c2sc3ccccc3[n+]2CC)Sc2ccccc21 | . | . | 7.1µM* | . | -23% | .
CC(C)(C)NC(=O)C(c1ccc(-c2ccccc2)cc1)N(C[C@H]1CC[C@@H]([C@@H]2CC[C@H](CO)O2)O1)C(=O)c1ccc(C(C)(C)C)cc1 (stereo partly drawn) | ? | 20µM* | ? | -28% | -96% | ?
O=S(=O)(C/C(=C/CO)S(=O)(=O)c1ccccc1)c1ccccc1 | 2µM* | 20µM* | ? | ? | 16µM* | 7.1µM*
COc1ccc(C(CCNCc2ccc(N(C)C)cc2)c2ccccc2)cc1 (stereo not drawn) | ? | 22µM* | ? | ? | -186% | 18µM*
O=C(Cn1cc(C(=O)C(F)(F)F)c2ccccc21)N1CCCCCC1 | . | ? | 10% | 51% | 4% | .
COc1cc(-c2c(-c3cc(OC)c(OC)c(OC)c3)noc2C)ccc1F | 0.33µM* | i | ? | -10% | -25% | 0.13µM*
Cc1cccc(OCCn2c(CCNC(=O)C3CCCCC3)nc3ccccc32)c1 | . | . | -3% | . | -11% | .
CN(C)N1C(N)=C(C#N)C(c2ccsc2)C2=C1CCCC2=O (stereo not drawn) | 0% | i | -6% | 0% | -2% | 1%
O=C(Oc1ccccc1C(=O)Nc1ccccc1)c1ccccc1Br | 7.3µM* | i | 0% | 86% | -24% | ?
CN(C)CCNc1ncnc2c1sc1nc(N3CCOCC3)c3c(c12)CC(C)(C)SC3 | ? | ? | -2% | 20µM* | -96% | ?
COc1ccc(NC(=O)Nc2nnc(N(C)C3CCCCC3)s2)c(OC)c1 | . | . | 11µM* | . | -104% | .
O=C(c1ccncc1)N1CCC2(CCC(CNC(=O)C3(N4CCOCC4)CCCCC3)O2)CC1 (stereo not drawn) | . | i | . | . | . | .
Cc1ccc(-c2nnc(-c3ccc4ccccc4c3)o2)cc1 | 9.2µM* | ? | -1% | 33% | -1% | ?
CCOc1ccc(CNC(=O)c2ccc(Sc3ccc(Cl)cc3)c(NC(C)=O)c2)cc1OC | -14% | ? | 11µM*! | -14% | -33% | -14%
CC(=O)N1CCc2cc(S(=O)(=O)NCCCN3CCCCC3)ccc21 | 3% | i | -3% | 0% | -1% | -3%
O=C(CN1C(=O)c2ccccc2C1=O)Nc1ccccc1 | 3% | i | ? | . | 6% | 14%
CCCCN(C)c1c(C)nc2ccc(C(=O)Nc3cc(-c4ccccc4)ccc3OC)cn12 | ? | ? | ? | ? | 13µM* | ?
CCOC(=O)c1[nH]c(C)c(C(=O)Nc2ccccc2C)c1C | 2.3µM* | i | -15% | 0% | -1% | 5.8µM*
Nc1nc(=O)n([C@H]2C[C@H](O)[C@@H](CO)O2)cc1F | . | . | . | 0.31µM* | . | .
CCN(c1ccccc1)S(=O)(=O)c1ccc(Cl)c(NC(=O)CN(C)C2CCN(C)CC2)c1 | 23µM* | i | 1% | -18% | -43% | ?
O=C(NCCCN1CCOCC1)c1ccc(-n2nc(C(F)(F)F)cc2-c2cccs2)cc1 | 23µM* | i | -10% | ? | -33% | ?
CCCC(=O)Nc1ccc2nn(-c3ccc(CC)cc3)nc2c1 | . | i | 13% | 46% | 0% | .
COc1cc(C2c3cc4c(cc3OC(N3CCOCC3)C2C)OCO4)cc(OC)c1OC(C)=O (stereo not drawn) | ? | i | -11% | -5% | -1% | ?
CCOC(=O)N/N=C/c1cn(Cc2ccc(F)cc2)c2ccccc12 | 2% | i | 2.2µM* | . | -53% | ?
O=C(Nc1ccc2c(c1)N(C1CCCC1)C(=O)c1ccccc1S2)c1ccc(F)cc1 | . | i | 26% | 54% | -24% | .
SMILES | HT1080 IDH1KD tx | ATXN viability | TGFb inhibitor | ATXN2 expr inh | HepG2 viability | HT1080NT lethal
O=[N+]([O-])c1ccc2[nH]cc(S(=O)(=O)N3CCN(c4cccc(Cl)c4)CC3)c2c1 | 23µM* | i | ? | ? | -40% | 21µM*
Cc1ccc2nc(-c3ccccc3C)c(CN(CC3CCCO3)C(=O)c3cccs3)cc2c1 (stereo not drawn) | . | i | . | . | . | .
COc1cc2nc(N3CCN(C(=O)OCc4ccccc4)[C@H](C(=O)NC(C)(C)C)C3)nc(N)c2cc1OC | ? | ? | 4% | -4% | -43% | 18µM*
CCc1ccc(NCc2cc3cc4c(cc3n(CC(=O)Nc3ccccc3Cl)c2=O)OCO4)cc1 | . | i | -1% | 17% | -4% | .
COc1ccc(-c2nc3ccccc3[nH]2)cc1 | 11µM* | i | 8% | 0% | 7.9µM* | 10µM*
Cc1cccc(OCC(=O)NNC(=O)c2cc3ccccc3oc2=O)c1 | -3%[9.24 µM] | i | ? | 9% | 3.2µM* | -2%
O=C(NC1CCCC1)c1cnn2c1NC(=C1CC1)C=C2C(F)F | . | . | -21% | . | -2% | .
COCc1c(C(=O)NCC2CCCN(C)C2)cnn1-c1ncc2c(n1)-c1ccccc1CCC2 (stereo not drawn) | . | i | . | . | . | .
COC(=O)C1=C(C(=O)OC)[C@@H]2N(Cc3ccccc3)c3ccccc3[C@@]23C[C@@H](C(=O)OC)N(C(=O)c2ccc(Br)cc2)C3=N1 | ? | ? | 10µM* | ? | -10% | -18%
COCCNC(=O)Cc1c(C)c2c(cc(C)c3c(C(C)(C)C)coc32)oc1=O | 8.2µM* | i | -29% | 11% | -27% | 6.5µM*
COc1cc(-c2nc(-c3ccc(NC(=O)c4ccc5c(c4)OCO5)cc3)no2)cc(OC)c1OC | 5.2µM* | 32µM* | ? | ? | -57% | 4.6µM*
CN1CCN(c2ccc(Nc3ccnc4cc(Cl)ccc34)cc2)CC1 | 21µM* | ? | -33% | 3.5µM* | -31% | ?
CC(C)c1ccc(Cn2ccc3c4c(N)nc(NC5CC5)nc4ccc32)cc1 | . | . | . | 24µM* | . | .
